Data reported in PubChem BioAssay AID1839 (Johns Hopkins Ion Channel Center, 2009).
The whole screen tested about 2,400 compounds, of which about 220 (9.2%) were called active.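 How the source made its calls: active means signal change above the mean of dofetilide-free buffer controls plus 3 SD, so a positive margin; inactive means the rest.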 Only a selection was taken, and actives are over-represented in it overall.

Test: nonspecific flux effects in parental CHO-K1, confirmation, counter-screen for hERG block protection project, cell-based, CHO-K1 parental line, FluxOR thallium flux (AID 1839);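 further: compounds applied alone with no dofetilide to cells lacking hERG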
Details: CHO-K1 parental cells, FluxOR thallium flux fluorescence; at 10 µM

**Q.** With COC(=O)C(C)Sc1nnc(Cc2cc(=O)[nH]c(=O)[nH]2)n1-c1cccc(OC)c1 (stereo unspecified) as the compound, how does the signal change vs control minus 3*SD hit threshold (margin above threshold, higher = more increase) read?
**A.** -26% (inactive)

**Q.** For O=C(Cn1nnc(-c2cccc(C(F)(F)F)c2)n1)N1CCCCCC1, which signal change vs control minus 3*SD hit threshold (margin above threshold, higher = more increase) is on record?
**A.** -29.6% (inactive)

**Q.** Which signal change vs control minus 3*SD hit threshold (margin above threshold, higher = more increase) does the source give for COc1ccc(NC(=S)NC(=O)c2ccc(Br)o2)cc1 here?
**A.** -13.4% (inactive)

**Q.** For O=C(NC(=S)NCc1ccccc1)c1cccs1, which signal change vs control minus 3*SD hit threshold (margin above threshold, higher = more increase) is on record?
**A.** -11.1% (inactive)

**Q.** With O=C(Nc1nc2c(Br)cc(Br)cc2c(=O)s1)C1CCC1 as the compound, how does the signal change vs control minus 3*SD hit threshold (margin above threshold, higher = more increase) read?
**A.** -21% (inactive)

**Q.** Which signal change vs control minus 3*SD hit threshold (margin above threshold, higher = more increase) does the source give for CC1=CN2C(=N)/C(=C/c3ccc(Sc4ccc(Cl)cc4)o3)C(=O)N=C2S1 here?
**A.** -23.1% (inactive)

**Q.** With O=S(=O)(Nc1ccc(Cc2ccncc2)cc1)c1ccc(Cl)c(Cl)c1 as the compound, how does the signal change vs control minus 3*SD hit threshold (margin above threshold, higher = more increase) read?
**A.** -33.7% (inactive)

**Q.** With COc1cccc(C=Nc2cc(C)cc(C)c2)c1O as the compound, how does the signal change vs control minus 3*SD hit threshold (margin above threshold, higher = more increase) read?
**A.** -7.5% (inactive)

**Q.** For COc1ccc(C(=O)CC(=O)C(=O)Nc2ccccc2Cl)cc1, which signal change vs control minus 3*SD hit threshold (margin above threshold, higher = more increase) is on record?
**A.** 10.1% (active)

**Q.** Which signal change vs control minus 3*SD hit threshold (margin above threshold, higher = more increase) does the source give for CSc1nc(-c2ccccc2)[nH]c(=S)c1C(C)=O here?
**A.** 34.8% (active)

**Q.** Which signal change vs control minus 3*SD hit threshold (margin above threshold, higher = more increase) does the source give for CC(CCc1ccccc1)NC(=S)NC(=O)c1ccco1 (stereo unspecified) here?
**A.** 0% (inactive)

**Q.** For O=C(NC(=S)NCCc1ccc(Cl)cc1)c1ccco1, which signal change vs control minus 3*SD hit threshold (margin above threshold, higher = more increase) is on record?
**A.** -21.7% (inactive)

**Q.** With CCN(C(=S)NC(=O)c1ccccc1Br)C1CCCCC1 as the compound, how does the signal change vs control minus 3*SD hit threshold (margin above threshold, higher = more increase) read?
**A.** 16.2% (active)

**Q.** With NC(=O)c1cccc(N=Cc2cc(Cl)cc(Cl)c2O)c1 as the compound, how does the signal change vs control minus 3*SD hit threshold (margin above threshold, higher = more increase) read?
**A.** -22.3% (inactive)

**Q.** For O=C(NC(=S)Nc1cccc(Cl)c1N1CCCCC1)c1ccco1, which signal change vs control minus 3*SD hit threshold (margin above threshold, higher = more increase) is on record?
**A.** -27.7% (inactive)

**Q.** Which signal change vs control minus 3*SD hit threshold (margin above threshold, higher = more increase) does the source give for O=C1CC(N2CCN(c3ccccc3Cl)CC2)C(=O)N1c1ccc(F)cc1 (stereo unspecified) here?
**A.** -20.8% (inactive)

**Q.** Which signal change vs control minus 3*SD hit threshold (margin above threshold, higher = more increase) does the source give for O=C1c2cccc3cccc(c23)C(=O)C1(O)O here?
**A.** -20.6% (inactive)

**Q.** Which signal change vs control minus 3*SD hit threshold (margin above threshold, higher = more increase) does the source give for O=C(NCCCN1CCCC1=O)c1ccc(OC(F)(F)F)cc1 here?
**A.** -32.6% (inactive)

**Q.** With CCNC(=O)C/C(C)=N/NC(=O)C(=O)Nc1ccc(CC)cc1 as the compound, how does the signal change vs control minus 3*SD hit threshold (margin above threshold, higher = more increase) read?
**A.** -7.4% (inactive)

**Q.** Which signal change vs control minus 3*SD hit threshold (margin above threshold, higher = more increase) does the source give for O=C(O)c1ccccc1P(=O)(c1ccccc1)c1ccccc1 here?
**A.** -29.2% (inactive)

**Q.** With Cc1ccc(NC(=O)CN2C(=O)S/C(=C\c3ccc(-c4cccc(C(=O)O)c4C)o3)C2=O)cc1 as the compound, how does the signal change vs control minus 3*SD hit threshold (margin above threshold, higher = more increase) read?
**A.** -30.6% (inactive)

**Q.** For COCc1cc(C)nc(OCC(=O)N/N=C/c2ccc(-c3cc([N+](=O)[O-])ccc3Cl)o2)c1C#N, which signal change vs control minus 3*SD hit threshold (margin above threshold, higher = more increase) is on record?
**A.** -29.8% (inactive)

**Q.** With O=[N+]([O-])c1ccc(Nc2ccc(Cl)cc2)nc1 as the compound, how does the signal change vs control minus 3*SD hit threshold (margin above threshold, higher = more increase) read?
**A.** -22% (inactive)

**Q.** Which signal change vs control minus 3*SD hit threshold (margin above threshold, higher = more increase) does the source give for Cc1ccc(C(=O)NNC(=S)NC(=O)c2ccccc2)cc1 here?
**A.** -43.2% (inactive)

**Q.** Which signal change vs control minus 3*SD hit threshold (margin above threshold, higher = more increase) does the source give for CCOC(=O)c1cnc(-n2nc(C)cc2C)nc1Nc1cccc(C(=O)O)c1 here?
**A.** -22.1% (inactive)

**Q.** With CCc1ccc2[nH]c(O)c(N=Nc3nc(-c4ccccc4)cs3)c2c1 as the compound, how does the signal change vs control minus 3*SD hit threshold (margin above threshold, higher = more increase) read?
**A.** -38.8% (inactive)

**Q.** Which signal change vs control minus 3*SD hit threshold (margin above threshold, higher = more increase) does the source give for COc1ccc(-n2c(O)c(/C=C3\C=Nc4ccccc43)c(=O)[nH]c2=O)cc1 here?
**A.** -43% (inactive)

**Q.** Which signal change vs control minus 3*SD hit threshold (margin above threshold, higher = more increase) does the source give for O=C(CC1CCCC1)Nc1ccc2c(c1)CCC2 here?
**A.** -18.5% (inactive)

**Q.** Which signal change vs control minus 3*SD hit threshold (margin above threshold, higher = more increase) does the source give for CCn1c(O)c(N=NC(=O)CNC(=O)c2ccccc2F)c2ccccc21 here?
**A.** -28.7% (inactive)

**Q.** Which signal change vs control minus 3*SD hit threshold (margin above threshold, higher = more increase) does the source give for CSc1nc2sc3c(c2c(=S)[nH]1)CC(C)(C)OC3 here?
**A.** 31.8% (active)

**Q.** With Cc1cc(C)c(S(=O)(=O)NCc2ccccn2)c(C)c1 as the compound, how does the signal change vs control minus 3*SD hit threshold (margin above threshold, higher = more increase) read?
**A.** -22.6% (inactive)

**Q.** For O=C(O)/C=C/C(=O)Nc1ccc(OC(F)(F)F)cc1, which signal change vs control minus 3*SD hit threshold (margin above threshold, higher = more increase) is on record?
**A.** -22.2% (inactive)

**Q.** Which signal change vs control minus 3*SD hit threshold (margin above threshold, higher = more increase) does the source give for CS(=O)(=O)N1CCN(c2ccccc2NC(=O)Nc2cccc(Cl)c2)CC1 here?
**A.** -32.6% (inactive)

**Q.** With CCCCC(=O)Nc1ccc(NCc2ccc(C)s2)cc1 as the compound, how does the signal change vs control minus 3*SD hit threshold (margin above threshold, higher = more increase) read?
**A.** -5.7% (inactive)

**Q.** For CCOc1ccc2nc(/N=C/c3nc(-c4ccccc4)oc3O)sc2c1, which signal change vs control minus 3*SD hit threshold (margin above threshold, higher = more increase) is on record?
**A.** -18.5% (inactive)

**Q.** For S=c1[nH]c2ccc(Cl)cc2s1, which signal change vs control minus 3*SD hit threshold (margin above threshold, higher = more increase) is on record?
**A.** 36.9% (active)

**Q.** For Cc1cc(S(=O)(=O)Nc2ccc(C(=O)N3CCN(C(=O)c4ccco4)CC3)cc2)ccc1F, which signal change vs control minus 3*SD hit threshold (margin above threshold, higher = more increase) is on record?
**A.** -12.4% (inactive)

**Q.** Which signal change vs control minus 3*SD hit threshold (margin above threshold, higher = more increase) does the source give for COc1cccc(C(=O)NNC(=O)C(=O)Nc2cccc3ccccc23)c1 here?
**A.** 11.1% (active)

**Q.** With CC(C)(C)c1ccc(C(=O)NC(=S)Nc2nc3c(s2)CCCC3)cc1 as the compound, how does the signal change vs control minus 3*SD hit threshold (margin above threshold, higher = more increase) read?
**A.** -9.2% (inactive)

**Q.** Which signal change vs control minus 3*SD hit threshold (margin above threshold, higher = more increase) does the source give for COc1ccc(S(=O)(=O)Nc2ccc(O)c3ccccc23)cc1 here?
**A.** -41.6% (inactive)

**Q.** For Cc1c(-c2ccn[nH]2)cc(NC(=O)c2ccc(Cl)cc2)c(=O)n1N, which signal change vs control minus 3*SD hit threshold (margin above threshold, higher = more increase) is on record?
**A.** -40% (inactive)

**Q.** For Cc1cc2c(cc(C(=O)OC(C(=O)NCc3ccco3)C(C)C)n2C)o1 (stereo unspecified), which signal change vs control minus 3*SD hit threshold (margin above threshold, higher = more increase) is on record?
**A.** -12.7% (inactive)

**Q.** Which signal change vs control minus 3*SD hit threshold (margin above threshold, higher = more increase) does the source give for COc1cccc(C(=O)/C=C/Nc2ccc(S(=O)(=O)Nc3cnc4ccccc4n3)cc2)c1 here?
**A.** -33.7% (inactive)

**Q.** Which signal change vs control minus 3*SD hit threshold (margin above threshold, higher = more increase) does the source give for CCOC(=S)NC(=O)c1sc2ccccc2c1Cl here?
**A.** 3% (active)

**Q.** For O=C(CSc1nc2cc(Cl)ccc2s1)c1cc2ccccc2o1, which signal change vs control minus 3*SD hit threshold (margin above threshold, higher = more increase) is on record?
**A.** -23% (inactive)

**Q.** For O=S(=O)(Nc1nc(-c2sccc2Cl)cs1)c1cc(Cl)ccc1Cl, which signal change vs control minus 3*SD hit threshold (margin above threshold, higher = more increase) is on record?
**A.** 15.7% (active)

**Q.** With CCN(CC)C(=S)NC(=O)c1ccc(Cl)cc1Cl as the compound, how does the signal change vs control minus 3*SD hit threshold (margin above threshold, higher = more increase) read?
**A.** 3.8% (active)

**Q.** With CC(=O)Nc1ccccc1C(=O)C(=O)Nc1ccccc1 as the compound, how does the signal change vs control minus 3*SD hit threshold (margin above threshold, higher = more increase) read?
**A.** -32.8% (inactive)

**Q.** For CC(C)Oc1c(Cl)cc(CNC(C)(C)CO)cc1Cl, which signal change vs control minus 3*SD hit threshold (margin above threshold, higher = more increase) is on record?
**A.** -26.9% (inactive)

**Q.** Which signal change vs control minus 3*SD hit threshold (margin above threshold, higher = more increase) does the source give for O=C(NC(=S)Nc1ccccc1F)c1ccc(Br)o1 here?
**A.** 23% (active)

**Q.** Which signal change vs control minus 3*SD hit threshold (margin above threshold, higher = more increase) does the source give for CCn1c(O)c(N=NC2=NC(=O)CS2)c2cc(C)ccc21 here?
**A.** -27.3% (inactive)

**Q.** Which signal change vs control minus 3*SD hit threshold (margin above threshold, higher = more increase) does the source give for O=C(NC(=S)Nc1ccc(N2CCCCC2)cc1)c1cccs1 here?
**A.** -2.8% (inactive)

**Q.** With O=c1c2ccccc2nc(-c2ccc(Cl)c(Cl)c2)n1O as the compound, how does the signal change vs control minus 3*SD hit threshold (margin above threshold, higher = more increase) read?
**A.** 20.1% (active)

**Q.** For S=c1nc[nH]c2c1sc1nc(-c3ccccc3)c3c(c12)CCCC3, which signal change vs control minus 3*SD hit threshold (margin above threshold, higher = more increase) is on record?
**A.** -5.5% (inactive)

**Q.** For CCOC(=O)CC(=O)CSc1nc2c(C)c(C)ccc2cc1C, which signal change vs control minus 3*SD hit threshold (margin above threshold, higher = more increase) is on record?
**A.** -25% (inactive)

**Q.** Which signal change vs control minus 3*SD hit threshold (margin above threshold, higher = more increase) does the source give for O=C(Nc1ccc(-c2csc(Nc3cccc(C(F)(F)F)c3)n2)cc1)c1ccccc1 here?
**A.** -35.7% (inactive)

**Q.** With COc1ccc(CCNS(=O)(=O)c2csc(C(N)=O)c2)cc1OC as the compound, how does the signal change vs control minus 3*SD hit threshold (margin above threshold, higher = more increase) read?
**A.** -34.6% (inactive)

**Q.** Which signal change vs control minus 3*SD hit threshold (margin above threshold, higher = more increase) does the source give for CCc1ccc(NC(=O)C(=O)NNC(=O)c2ccc(OC)cc2)cc1 here?
**A.** 21.6% (active)

**Q.** For CSC(=S)N/N=C/c1ccccc1, which signal change vs control minus 3*SD hit threshold (margin above threshold, higher = more increase) is on record?
**A.** 18.1% (active)

**Q.** For COc1ccccc1C(=O)NC(=S)NNC(=O)c1sc2ccccc2c1Cl, which signal change vs control minus 3*SD hit threshold (margin above threshold, higher = more increase) is on record?
**A.** 23.2% (active)

**Q.** With C/C(=N\NC(N)=S)c1ccncc1 as the compound, how does the signal change vs control minus 3*SD hit threshold (margin above threshold, higher = more increase) read?
**A.** -26.5% (inactive)
